{
  "source": "PubChem BioAssay (NCATS)",
  "note": "Results filed as inconclusive are left out. Values without a mark were called inactive. Activity calls are given as the source filed them. Calls follow the shape of the dose curve; as a rule, active = well fitted inhibition curve with a large enough effect; inconclusive = small, poorly fitted or top-dose-only effect; inactive = flat fitted curve, though single readings scatter. Potency is read from the fitted curve at half-maximal effect.",
  "data": [
    {"biological_target": "Voltage-gated inwardly rectifying potassium channel KCNH2 (Homo sapiens) (UniProt Q12809)", "sequence (Q12809 whole entry, looked up)": "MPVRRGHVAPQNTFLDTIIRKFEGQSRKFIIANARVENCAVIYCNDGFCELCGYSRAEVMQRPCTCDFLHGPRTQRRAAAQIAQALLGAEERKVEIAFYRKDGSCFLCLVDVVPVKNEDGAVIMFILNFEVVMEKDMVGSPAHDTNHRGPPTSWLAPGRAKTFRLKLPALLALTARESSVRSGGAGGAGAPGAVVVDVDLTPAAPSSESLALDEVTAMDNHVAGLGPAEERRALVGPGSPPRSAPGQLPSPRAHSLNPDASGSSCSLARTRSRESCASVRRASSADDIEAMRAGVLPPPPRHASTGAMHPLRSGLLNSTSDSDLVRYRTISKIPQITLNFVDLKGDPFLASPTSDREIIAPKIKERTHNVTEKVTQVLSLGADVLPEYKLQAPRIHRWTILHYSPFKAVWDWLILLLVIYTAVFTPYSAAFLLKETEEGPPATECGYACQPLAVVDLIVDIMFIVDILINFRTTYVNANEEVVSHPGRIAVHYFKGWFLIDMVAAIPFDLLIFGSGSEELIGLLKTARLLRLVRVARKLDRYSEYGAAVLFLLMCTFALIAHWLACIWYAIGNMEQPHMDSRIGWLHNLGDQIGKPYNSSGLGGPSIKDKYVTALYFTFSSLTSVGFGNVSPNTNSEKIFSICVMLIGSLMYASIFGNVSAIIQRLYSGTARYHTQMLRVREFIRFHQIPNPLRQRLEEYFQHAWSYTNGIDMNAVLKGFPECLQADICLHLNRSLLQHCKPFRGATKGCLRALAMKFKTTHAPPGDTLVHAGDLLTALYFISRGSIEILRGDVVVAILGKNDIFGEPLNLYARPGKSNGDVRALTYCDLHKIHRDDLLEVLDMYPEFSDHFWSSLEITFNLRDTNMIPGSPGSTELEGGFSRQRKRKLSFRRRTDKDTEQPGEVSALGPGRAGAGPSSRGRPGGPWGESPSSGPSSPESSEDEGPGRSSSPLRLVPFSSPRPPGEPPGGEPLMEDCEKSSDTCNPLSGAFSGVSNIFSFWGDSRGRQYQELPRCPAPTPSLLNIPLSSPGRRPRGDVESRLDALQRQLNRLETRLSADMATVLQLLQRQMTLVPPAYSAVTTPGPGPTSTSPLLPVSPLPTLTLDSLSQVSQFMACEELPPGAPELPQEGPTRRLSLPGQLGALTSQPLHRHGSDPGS", "assay": "qHTS Assay for Small Molecule Inhibitors of the Human hERG Channel Activity (AID 588834);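 also: lower thallium flux fluorescence means stronger hERG block; nearly all actives have a fitted effect of over 50% in size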; as to activity change, negative = inhibition: top concentration of the series differs between compounds; % is scaled to controls: 0 for no effect and ±100 for the full control effect", "conditions": "U2OS BacMam hERG, FluxOR thallium flux fluorescence; series mostly up to 46.1 µM; activity change, negative = inhibition: at the top concentration", "procedure,_shortened": "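Cells were infected with hERG-BacMam virus for 4 hrs at room temperature, grown overnight, then seeded at 2000/well. After dye loading and roughly 10 min compound treatment, thallium influx was triggered and fluorescence recorded.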", "units": {"activity change, negative = inhibition": "%"}, "values": [
      {"smiles": "NC(=O)CN1CC(O)CC1=O", "note": "(stereo not given)", "activity change, negative = inhibition": 10.6},
      {"smiles": "CCCCc1ccc(C(=O)O)nc1", "activity change, negative = inhibition": -41.8},
      {"smiles": "Cc1nccc2c1[nH]c1ccccc12", "activity change, negative = inhibition": -23.6},
      {"smiles": "C[N+](C)(C)CC(=O)O", "Potency": "inactive"},
      {"smiles": "COC(=O)c1cncn1C(C)c1ccccc1", "note": "(stereo not given)", "activity change, negative = inhibition": 24.1},
      {"smiles": "CC[C@@]1(O)C(=O)OCc2c1cc1n(c2=O)Cc2cc3ccccc3nc2-1", "activity change, negative = inhibition": -1.43},
      {"smiles": "C[C@]12CCC(=O)C(O)=C1CC[C@@H]1[C@H]3CCC(=O)[C@@]3(C)CC[C@@H]12", "activity change, negative = inhibition": -3.41},
      {"smiles": "O=[N+]([O-])c1ccc([As](=O)(O)O)cc1", "activity change, negative = inhibition": 6.85},
      {"smiles": "NC(CCP(=O)(O)O)C(=O)O", "note": "(stereo not given)", "activity change, negative = inhibition": 5.47},
      {"smiles": "C[C@]12N[C@H](Cc3ccccc31)c1ccccc12", "Potency": "inactive"},
      {"smiles": "NC1=NC(=O)N2CC12", "note": "(stereo not given)", "activity change, negative = inhibition": -3.55},
      {"smiles": "NCc1cc(=O)[nH]o1", "activity change, negative = inhibition": 2.67},
      {"smiles": "CC(C)NC(C)Cc1ccc(I)cc1", "note": "(stereo not given)", "Potency": "8.91 µM (active)"},
      {"smiles": "C[N+]1(C)C2CCC1CC(OC(=O)C(CO)c1ccccc1)C2", "note": "(stereo not given)", "Potency": "inactive"},
      {"smiles": "CC(=O)[C@H]1CCC2C3CC[C@H]4C[C@H](O)CC[C@]4(C)C3CC[C@@]21C", "note": "(stereo not given in full)", "activity change, negative = inhibition": 0},
      {"smiles": "CN[C@@H]1C[C@@H](c2ccc(Cl)c(Cl)c2)c2ccccc21", "Potency": "12.6 µM (active)"},
      {"smiles": "CN1C2CCC1CC(OC(=O)c1cc(Cl)cc(Cl)c1)C2", "note": "(stereo not given)", "Potency": "3.55 µM (active)"},
      {"smiles": "C[C@@H]1O[C@H](C[N+](C)(C)C)C[C@H]1O", "activity change, negative = inhibition": -1.44},
      {"smiles": "CC(Cc1ccc(O)cc1)NCC(O)c1cc(O)cc(O)c1", "note": "(stereo not given)", "Potency": "inactive"},
      {"smiles": "CC[N+]1(CCOC(=O)C(O)(c2ccccc2)c2ccccc2)CCCCC1", "activity change, negative = inhibition": 12.2},
      {"smiles": "CNCCc1c[nH]c2ccc(O)cc12", "activity change, negative = inhibition": 12.9},
      {"smiles": "CCCN1CCC[C@H](c2cccc(O)c2)C1", "activity change, negative = inhibition": 3.52}
    ]},
    {"biological_target": "Luciferin 4-monooxygenase (Photinus pyralis) (UniProt P08659)", "sequence (P08659 whole entry, looked up)": "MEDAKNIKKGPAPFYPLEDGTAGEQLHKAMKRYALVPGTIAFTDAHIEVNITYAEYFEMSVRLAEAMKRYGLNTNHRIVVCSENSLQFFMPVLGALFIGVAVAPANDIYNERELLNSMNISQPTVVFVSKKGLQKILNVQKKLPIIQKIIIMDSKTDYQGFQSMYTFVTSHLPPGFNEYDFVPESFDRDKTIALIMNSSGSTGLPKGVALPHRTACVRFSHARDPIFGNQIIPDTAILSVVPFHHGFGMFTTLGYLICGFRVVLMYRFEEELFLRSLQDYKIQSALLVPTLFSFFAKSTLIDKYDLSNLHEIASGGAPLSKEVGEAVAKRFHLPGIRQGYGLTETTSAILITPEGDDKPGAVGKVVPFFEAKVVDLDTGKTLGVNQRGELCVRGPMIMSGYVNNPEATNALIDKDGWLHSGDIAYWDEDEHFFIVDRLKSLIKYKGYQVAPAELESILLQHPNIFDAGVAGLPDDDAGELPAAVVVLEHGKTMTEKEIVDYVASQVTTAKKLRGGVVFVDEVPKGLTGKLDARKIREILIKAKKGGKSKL", "assay": "Biochemical firefly luciferase enzyme assay for NPC (AID 624030); also: nearly all actives have a fitted effect of over 70% in size;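 as to activity change, negative = inhibition: purified P. pyralis luciferase at 10 nM with luciferin and ATP substrate; 0% = DMSO and -100% = full luciferase inhibition by PTC124 control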", "conditions": "purified P. pyralis luciferase, luminescence, 5 min; series mostly up to 58.6 µM; activity change, negative = inhibition: at the top concentration", "procedure,_shortened": "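Purified P. pyralis luciferase at 10 nM in 50 mM Tris Acetate (final), luminescence read within 5 minutes of enzyme addition to compounds. Activity normalised to PTC124 versus DMSO; concentration-response curves classed by r2, magnitude and activity.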", "values": [
      {"smiles": "NC(=O)CN1CC(O)CC1=O", "note": "(stereo not given)", "activity change, negative = inhibition": "-0.101%"},
      {"smiles": "C[C@]12CC[C@@H]3[C@@H](CCC4=CC(=O)CC[C@@H]43)[C@@H]1CC[C@@H]2OC(=O)CCc1ccccc1", "activity change, negative = inhibition": "1.09%"},
      {"smiles": "S=C(SSC(=S)N1CCCCC1)N1CCCCC1", "Potency": "8.09 µM (active)"},
      {"smiles": "CCCCc1ccc(C(=O)O)nc1", "activity change, negative = inhibition": "-6.95%"},
      {"smiles": "CCC1(CCC(C)C)C(=O)NC(=O)NC1=O", "activity change, negative = inhibition": "0.473% [at 123 µM]"},
      {"smiles": "C[N+](C)(C)CC(=O)O", "activity change, negative = inhibition": "2.47%"},
      {"smiles": "C=CCN1CC[C@]23CCCCC2[C@H]1Cc1ccc(O)cc13", "note": "(stereo not given in full)", "activity change, negative = inhibition": "1.46%"},
      {"smiles": "COC(=O)c1cncn1C(C)c1ccccc1", "note": "(stereo not given)", "activity change, negative = inhibition": "-6.41%"},
      {"smiles": "Cc1ccc(Cl)c(O)c1", "activity change, negative = inhibition": "6.44%"},
      {"smiles": "C[C@]12CCC(=O)C(O)=C1CC[C@@H]1[C@H]3CCC(=O)[C@@]3(C)CC[C@@H]12", "activity change, negative = inhibition": "-0.0038%"},
      {"smiles": "CC(=O)OCC1=C(C(=O)O)N2C(=O)[C@@H](N)[C@@H]2SC1", "activity change, negative = inhibition": "-3.34% [at 24.9 µM]"},
      {"smiles": "O=[N+]([O-])c1ccc([As](=O)(O)O)cc1", "activity change, negative = inhibition": "1.27%"},
      {"smiles": "O=C(O)c1ccccc1O", "Potency": "inactive"},
      {"smiles": "C[C@]12N[C@H](Cc3ccccc31)c1ccccc12", "activity change, negative = inhibition": "-0.277%"},
      {"smiles": "CC(C)(C)NC[C@H](O)c1ccc(O)cc1Cl", "activity change, negative = inhibition": "-1.11%"},
      {"smiles": "NC1=NC(=O)N2CC12", "note": "(stereo not given)", "activity change, negative = inhibition": "2.98%"},
      {"smiles": "c1ccc(C2(c3ccccc3)CC2C2=NCCN2)cc1", "note": "(stereo not given)", "activity change, negative = inhibition": "2.09%"},
      {"smiles": "COC(=O)[C@@H](N)CCCN=C(N)N[N+](=O)[O-]", "activity change, negative = inhibition": "0.875%"},
      {"smiles": "CC(C)NC(C)Cc1ccc(I)cc1", "note": "(stereo not given)", "activity change, negative = inhibition": "0.655%"},
      {"smiles": "CC(C)NCC(O)c1ccc([N+](=O)[O-])cc1", "note": "(stereo not given)", "activity change, negative = inhibition": "-2.03%"},
      {"smiles": "C#CC1(O)CCC2C3CCC4=CC(=O)CCC4(C)C3CCC21C", "note": "(stereo not given)", "activity change, negative = inhibition": "0.333%"},
      {"smiles": "CN[C@@H]1C[C@@H](c2ccc(Cl)c(Cl)c2)c2ccccc21", "activity change, negative = inhibition": "8.96%"},
      {"smiles": "CC(O)CN1CCN(CC(=O)[O-])CCN(CC(=O)[O-])CCN(CC(=O)[O-])CC1.[Gd+3]", "note": "(stereo not given)", "Potency": "inactive"},
      {"smiles": "CN1C2CCC1CC(OC(=O)c1cc(Cl)cc(Cl)c1)C2", "note": "(stereo not given)", "activity change, negative = inhibition": "3.5%"},
      {"smiles": "C[C@@H]1[C@H](O)[C@@H](C)C=CC=CCCC=CC=CC=CC=C[C@H](O[C@H]2O[C@@H](C)[C@H](O)[C@@H](N)[C@@H]2O)CC2O[C@](O)(C[C@@H](O)[C@H](O)CC[C@@H](O)C[C@@H](O)C[C@@H](O)CC(=O)O[C@H]1C)C[C@H](O)[C@H]2C(=O)O", "activity change, negative = inhibition": "-1.98%"},
      {"smiles": "CC[N+]1(CCOC(=O)C(O)(c2ccccc2)c2ccccc2)CCCCC1", "activity change, negative = inhibition": "-0.545%"},
      {"smiles": "COc1cc([C@@H]2c3cc4c(cc3[C@@H](O)C3COC(=O)C32)OCO4)cc(OC)c1O", "note": "(stereo not given in full)", "activity change, negative = inhibition": "-7.13%"},
      {"smiles": "CCCN1CCC[C@H](c2cccc(O)c2)C1", "activity change, negative = inhibition": "-1.11%"}
    ]}
  ]
}
